Laboratory results reported in article PMC11006913.

Key:
Assay in all cases: PBM; 200 nM protein, PBS
Conditions in all cases: dsDNA, one strand shown
PROP1 [1] = biological target: PROP1 (Homo sapiens, UniProt O75360 56-141)
PROP1 [2] = biological target: PROP1 (Homo sapiens, UniProt O75360 56-141, R99H)
PROP1 [3] = biological target: PROP1 (Homo sapiens, UniProt O75360 56-141, F88S)
PROP1 (Homo sapiens, UniProt O75360 56-141, F88S), sequence (O75360 56-141 F88S): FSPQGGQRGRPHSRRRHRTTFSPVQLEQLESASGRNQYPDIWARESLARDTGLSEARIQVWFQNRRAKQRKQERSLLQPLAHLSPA

PROP1 (Homo sapiens, UniProt O75360 56-141, R99H), sequence (O75360 56-141 R99H): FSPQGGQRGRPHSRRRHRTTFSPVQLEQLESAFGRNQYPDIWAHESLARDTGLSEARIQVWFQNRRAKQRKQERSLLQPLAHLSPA
PROP1 (Homo sapiens, UniProt O75360 56-141), sequence (O75360 56-141): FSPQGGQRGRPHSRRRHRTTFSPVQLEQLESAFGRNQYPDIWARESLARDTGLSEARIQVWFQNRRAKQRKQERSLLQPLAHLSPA

Row | Sequence | binding signal (PROP1 [1]) | binding signal (PROP1 [2]) | binding signal (PROP1 [3])
1 | GTCAGGAC | 6.88 upbm affinity estimate (log intensity, higher = more binding, comparable within an allelic series) | 6.96 upbm affinity estimate (log intensity, higher = more binding, comparable within an allelic series) | 6.86 upbm affinity estimate (log intensity, higher = more binding, comparable within an allelic series)
2 | GCTCCGCA | 6.82 upbm affinity estimate (log intensity, higher = more binding, comparable within an allelic series) | 6.82 upbm affinity estimate (log intensity, higher = more binding, comparable within an allelic series) | 6.66 upbm affinity estimate (log intensity, higher = more binding, comparable within an allelic series)
3 | AATATGAA | 8.47 upbm affinity estimate (log intensity, higher = more binding, comparable within an allelic series) | 8.01 upbm affinity estimate (log intensity, higher = more binding, comparable within an allelic series) | 7.42 upbm affinity estimate (log intensity, higher = more binding, comparable within an allelic series)
4 | AATTCAAC | 8.25 upbm affinity estimate (log intensity, higher = more binding, comparable within an allelic series) | 7.78 upbm affinity estimate (log intensity, higher = more binding, comparable within an allelic series) | 7.25 upbm affinity estimate (log intensity, higher = more binding, comparable within an allelic series)
5 | CACGTCGC | 6.91 upbm affinity estimate (log intensity, higher = more binding, comparable within an allelic series) | 6.79 upbm affinity estimate (log intensity, higher = more binding, comparable within an allelic series) | 6.8 upbm affinity estimate (log intensity, higher = more binding, comparable within an allelic series)
6 | AATTGGCG | 9.12 upbm affinity estimate (log intensity, higher = more binding, comparable within an allelic series) | 8.88 upbm affinity estimate (log intensity, higher = more binding, comparable within an allelic series) | 7.29 upbm affinity estimate (log intensity, higher = more binding, comparable within an allelic series)
7 | GGCATGAC | 6.69 upbm affinity estimate (log intensity, higher = more binding, comparable within an allelic series) | 6.75 upbm affinity estimate (log intensity, higher = more binding, comparable within an allelic series) | 6.7 upbm affinity estimate (log intensity, higher = more binding, comparable within an allelic series)
8 | ACGGTAGG | 6.51 upbm affinity estimate (log intensity, higher = more binding, comparable within an allelic series) | 6.62 upbm affinity estimate (log intensity, higher = more binding, comparable within an allelic series) | 6.62 upbm affinity estimate (log intensity, higher = more binding, comparable within an allelic series)
9 | AGTAAATA | 8.94 upbm affinity estimate (log intensity, higher = more binding, comparable within an allelic series) | 8.48 upbm affinity estimate (log intensity, higher = more binding, comparable within an allelic series) | 7.6 upbm affinity estimate (log intensity, higher = more binding, comparable within an allelic series)
10 | GGCTGACC | 6.72 upbm affinity estimate (log intensity, higher = more binding, comparable within an allelic series) | 6.74 upbm affinity estimate (log intensity, higher = more binding, comparable within an allelic series) | 6.56 upbm affinity estimate (log intensity, higher = more binding, comparable within an allelic series)
11 | CCGACCGG | 6.54 upbm affinity estimate (log intensity, higher = more binding, comparable within an allelic series) | 6.6 upbm affinity estimate (log intensity, higher = more binding, comparable within an allelic series) | 6.35 upbm affinity estimate (log intensity, higher = more binding, comparable within an allelic series)
12 | GCATCTCC | 6.85 upbm affinity estimate (log intensity, higher = more binding, comparable within an allelic series) | 6.93 upbm affinity estimate (log intensity, higher = more binding, comparable within an allelic series) | 6.57 upbm affinity estimate (log intensity, higher = more binding, comparable within an allelic series)
13 | CCTGTTAG | 8.32 upbm affinity estimate (log intensity, higher = more binding, comparable within an allelic series) | 8.15 upbm affinity estimate (log intensity, higher = more binding, comparable within an allelic series) | 7.19 upbm affinity estimate (log intensity, higher = more binding, comparable within an allelic series)
14 | AGTCTGCG | 6.67 upbm affinity estimate (log intensity, higher = more binding, comparable within an allelic series) | 6.73 upbm affinity estimate (log intensity, higher = more binding, comparable within an allelic series) | 6.68 upbm affinity estimate (log intensity, higher = more binding, comparable within an allelic series)
15 | GCGGCCGA | 6.81 upbm affinity estimate (log intensity, higher = more binding, comparable within an allelic series) | 6.82 upbm affinity estimate (log intensity, higher = more binding, comparable within an allelic series) | 6.76 upbm affinity estimate (log intensity, higher = more binding, comparable within an allelic series)
16 | CTTGGGTC | 6.81 upbm affinity estimate (log intensity, higher = more binding, comparable within an allelic series) | 6.75 upbm affinity estimate (log intensity, higher = more binding, comparable within an allelic series) | 6.83 upbm affinity estimate (log intensity, higher = more binding, comparable within an allelic series)
17 | AGAGCCGG | 6.81 upbm affinity estimate (log intensity, higher = more binding, comparable within an allelic series) | 6.67 upbm affinity estimate (log intensity, higher = more binding, comparable within an allelic series) | 6.47 upbm affinity estimate (log intensity, higher = more binding, comparable within an allelic series)
18 | AGCCTGGC | 6.55 upbm affinity estimate (log intensity, higher = more binding, comparable within an allelic series) | 6.87 upbm affinity estimate (log intensity, higher = more binding, comparable within an allelic series) | 6.67 upbm affinity estimate (log intensity, higher = more binding, comparable within an allelic series)
19 | AGGACACC | 6.84 upbm affinity estimate (log intensity, higher = more binding, comparable within an allelic series) | 6.77 upbm affinity estimate (log intensity, higher = more binding, comparable within an allelic series) | 6.75 upbm affinity estimate (log intensity, higher = more binding, comparable within an allelic series)
20 | AGCTCCCG | 6.72 upbm affinity estimate (log intensity, higher = more binding, comparable within an allelic series) | 6.63 upbm affinity estimate (log intensity, higher = more binding, comparable within an allelic series) | 6.46 upbm affinity estimate (log intensity, higher = more binding, comparable within an allelic series)
21 | GCTAGACC | 6.61 upbm affinity estimate (log intensity, higher = more binding, comparable within an allelic series) | 6.75 upbm affinity estimate (log intensity, higher = more binding, comparable within an allelic series) | 6.62 upbm affinity estimate (log intensity, higher = more binding, comparable within an allelic series)
22 | GGCCACCA | 6.96 upbm affinity estimate (log intensity, higher = more binding, comparable within an allelic series) | 6.82 upbm affinity estimate (log intensity, higher = more binding, comparable within an allelic series) | 6.75 upbm affinity estimate (log intensity, higher = more binding, comparable within an allelic series)
23 | GGTGCACC | 6.54 upbm affinity estimate (log intensity, higher = more binding, comparable within an allelic series) | 6.58 upbm affinity estimate (log intensity, higher = more binding, comparable within an allelic series) | 6.7 upbm affinity estimate (log intensity, higher = more binding, comparable within an allelic series)
24 | AGGCTCCG | 6.78 upbm affinity estimate (log intensity, higher = more binding, comparable within an allelic series) | 6.73 upbm affinity estimate (log intensity, higher = more binding, comparable within an allelic series) | 6.8 upbm affinity estimate (log intensity, higher = more binding, comparable within an allelic series)
